Screening data: PubChem, several laboratories
Compounds with a hit are over-represented: about 4% of the library has one in this group of screens.
GDH-TPI counter – GDH-TPI coupled enzyme inhibition counter-screen; GDH-TPI coupled enzyme counterscreen, NADH absorbance; AID 588335; inhibition, % at 4.8 µM; actives 1.2% (n = 360,000); in the data active = inhibition above about 30%;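 also: 0% = DMSO wells and 100% = wells lacking the enzyme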
Mtb betalactam – beta-lactam sensitization of Mtb H37Rv | M. tuberculosis H37Rv growth with meropenem, percent inhibition | inhibition, % at 25 µM | actives 0.27% (n = 330,000); call rule not given here;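 also: growth measured after seven days incubation then overnight dye step; 0% = bacteria only wells and 100% = bacteria with antibiotic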
Rv3671c protease – Rv3671c (M. tuberculosis) protease inhibition | P9WHR9 | inhibition, % at 5.96 µM | actives 0.048% (n = 320,000) | AID 2606; in the data active = inhibition above about 38%;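 also: extracellular domain of Rv3671c used as enzyme; 0% = enzyme with DMSO and 100% = no enzyme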
FBA Mtb inh – inhibitors of M. tuberculosis fructose-bisphosphate aldolase. purified M. tuberculosis FBA, fluorescence read-out. actives 2.3% (n = 360,000). AID 588726. inhibition, % at 1 µM. P9WQA3; in the data active = inhibition above about 27%;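 also: 0% = vehicle and 100% = reference inhibitor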
RecA splice inh – Mtb RecA intein splicing inhibition; P9WHJ3; inhibition, % (test concentration not listed); cell-free RecA intein splicing, fluorescence; AID 2221; actives 0.75% (n = 290,000); in the data active = inhibition above about 30%;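 also: 0% = vehicle wells and 100% = reference inhibitor control wells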
UGM FP inh – Mtb UDP-galactopyranose mutase inhibition | inhibition, % at 10 µM | purified UGM, fluorescence polarization probe displacement | AID 504406 | actives 0.06% (n = 320,000) | P9WIQ1; in the data active = inhibition above about 10%, passing the limit was not always enough
Active calls of the source: *; nt = not tested or not shown; + = active, no number.

SMILES | GDH-TPI counter | Mtb betalactam | Rv3671c protease | FBA Mtb inh | RecA splice inh | UGM FP inh
COc1cc(/C=C(/C#N)C(=O)Nc2ccccc2)ccc1OCc1ccc(C(=O)O)cc1 | 17 | -3 | 9 | 4 | 1 | -2
S=c1[nH]nc(-c2ccccc2)n1CC1CCCO1 (stereo unspecified) | -1 | -6 | 1 | 7 | nt | 0
Clc1ccc(-c2cn3cccnc3n2)cc1Cl | 15 | -4 | -26 | 70* | 1 | 0
C=CCn1c(O)c(N=NC(=O)CNC(=O)Cc2ccccc2)c2ccccc21 | 28 | -6 | -7 | 3 | -2 | 1
COc1ccc(C(=O)Nc2cccc(/C=C(\CCC(=O)O)c3nc4ccccc4s3)c2)cc1 | 32* | 27 | -31 | 2 | 0 | -1
COc1cc(/C=N/NC(=O)/C(=C\c2ccc([N+](=O)[O-])cc2)NC(=O)c2ccccc2)cc(OC)c1O | 43* | -1 | 11 | -1 | -1 | -4
Cc1ccc(C(=O)NC(=S)NNC(=O)c2ccccc2)cc1 | 21 | 97 | 9 | 0 | 0 | 1
CCOC(=O)/C(C#N)=C/c1c(N2CCN(CC)CC2)nc2c(C)cccn2c1=O | 10 | 11 | -3 | 3 | -28 | -3
CCOC(=O)c1nc(Nc2ccc(C)cc2)c2ccccc2n1 | 34* | -7 | -10 | -3 | 1 | 1
O=C(Nc1nccs1)c1cnc2sccn2c1=O | 45* | nt | nt | 1 | nt | nt
c1ccc(CCNCc2ccco2)nc1 | 9 | nt | nt | -2 | nt | nt
CS(=O)(=O)c1ccc(Cl)c(NC(=O)COC(=O)COc2ccc3c(c2)CCC3)c1 | 5 | -2 | 0 | 3 | -3 | 2
COc1ccc(/C=C/C(=O)NCc2ccc3c(c2)OCO3)cc1OC | 14 | -8 | -7 | 7 | -1 | -1
Cc1cc(OC(=O)N(C)C)nc2c1c(C)nn2C | 1 | -9 | 6 | 9 | 1 | -1
O=C(c1ccc(-c2cc(O)c3ncccc3c2)cc1)N1CCNCC1 | 8 | 4 | 8 | -1 | nt | -1
Cc1ccc2nc3c(cc(S(=O)(=O)c4ccccc4)c(=N)n3Cc3ccco3)c(=O)n2c1 | 5 | 11 | -9 | 121* | -90 | 2
CC(C)n1c(-c2ccc(N(C)C)cc2)nc2ccccc21 | 11 | 81 | 4 | 185* | nt | 1
Cc1c(NCc2nc3ccccc3[nH]2)c(=O)n(-c2ccccc2)n1C | 40* | -1 | 7 | -2 | -3 | 0
COc1ccc(N=C(C)C2=C(O)c3ccccc3C2=O)cc1 | 36* | 0 | -8 | 2 | -3 | -2
Cc1cccc(NC(=S)NC(=O)/C=C/c2ccco2)n1 | 33* | -2 | 2 | -2 | -5 | 1
Cc1cc(/C=C2\NC(=O)NC2=O)c(C)n1-c1ccc(N2CCOCC2)cc1 | 21 | 30 | -4 | -2 | -1 | 0
CNc1ccc(/C=C(\CCC(=O)O)c2nc3ccccc3s2)cc1[N+](=O)[O-] | 35* | 6 | 4 | -8 | 2 | 2
COc1ccc(-c2c(C#Cc3ccsc3)c3cc(-c4ccc5c(c4)OCCO5)ccc3n2C)cc1 | 42* | 5 | -2 | 19 | nt | 1
O=C(NCc1ccc(Cl)cc1Cl)C1CC(=O)N(Cc2ccccc2)C1 (stereo unspecified) | -1 | -10 | -8 | 0 | -6 | 1
CCOC(=O)N1CCc2c(sc3nc4n(c(=O)c23)N=C(C)CS4)C1 | 31* | -5 | -3 | 10 | -3 | 0
SMILES | GDH-TPI counter | Mtb betalactam | Rv3671c protease | FBA Mtb inh | RecA splice inh | UGM FP inh
CCCCNc1c(-c2cccc(SC(C)CC)c2)nc2ccc(Cl)cn12 (stereo unspecified) | -4 | 6 | 0 | 6 | nt | 5
Cc1ccc(-n2nc3c4c(cccc4c2=O)-c2ccccc2-3)cc1 | 33* | 8 | -6 | 2 | 0 | -1
O=C(CCC(=O)c1ccc(Oc2ccccc2)cc1)Nc1ccc(C(=O)O)cc1 | 13 | 0 | 4 | 0 | 0 | -2
COc1ccc(NS(=O)(=O)c2ccc3oc(=O)c4[nH]c(=O)c(=O)n(C)c4c3c2)cc1 | 34* | -3 | -1 | 3 | -1 | -1
COc1ccc(/C=C/C(=O)OCC(=O)NC2CCCCCC2)cc1 | 20 | nt | nt | -2 | nt | nt
C/C(=N\N(C)C)C1=C(O)c2ccccc2C1=O | 4 | 2 | 6 | -1 | -2 | 0
C(=C\c1ccco1)/c1nc2ccccc2[nH]1 | 28 | 4 | 5 | 23 | -5 | 0
C=C(c1ccccc1)c1ccccc1N | 3 | -5 | -12 | 3 | -3 | -1
